The full list was thinned out, with the strongest signals kept by preference.
Columns and labels:
Assay in all cases: glycan array binding signal (z-score within array); higher = stronger binding
Conditions in all cases: glycan notation: IUPAC condensed, linker removed
[1] = molecular target: Fuc(a1-2)Gal(b1-3)GlcNAc6S
In short: (§1)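 The binding signal is a Z-score computed within each array. Data were drawn from 3228 arrays in the Consortium for Functional Glycomics database, restricted to those with a known protein sequence. Scores were averaged over arrays of the same protein sequence at different concentrations or buffers, and over linkers, and negative values can be taken as non-binding.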

[2] = molecular target: Fuc(a1-2)Gal(b1-3)[Fuc(a1-4)]GlcNAc(b1-2)Man(a1-3)[Fuc(a1-2)Gal(b1-3)[Fuc(a1-4)]GlcNAc(b1-2)Man(a1-6)]Man(b1-4)GlcNAc(b1-4)[Fuc(a1-6)]GlcNAc(b1-4)[Fuc(a1-6)]GlcNAc
In short: as §1

[3] = molecular target: Fuc(a1-2)Gal(b1-4)GlcNAc(b1-2)Man(a1-3)[Fuc(a1-2)Gal(b1-4)GlcNAc(b1-2)Man(a1-6)]Man(b1-4)GlcNAc(b1-4)GlcNAc
In short: as §1

[4] = molecular target: Fuc(a1-2)Gal(b1-4)GlcNAc(b1-2)[Fuc(a1-2)Gal(b1-4)GlcNAc(b1-4)]Man(a1-3)[Fuc(a1-2)Gal(b1-4)GlcNAc(b1-2)Man(a1-6)]Man(b1-4)GlcNAc(b1-4)GlcNAc
In short: as §1

[5] = molecular target: Fuc(a1-2)Gal(b1-4)GlcNAc(b1-3)Gal(b1-4)GlcNAc(b1-2)Man(a1-3)[Fuc(a1-2)Gal(b1-4)GlcNAc(b1-3)Gal(b1-4)GlcNAc(b1-2)Man(a1-6)]Man(b1-4)GlcNAc(b1-4)GlcNAc
In short: as §1

[6] = molecular target: Fuc(a1-2)Gal(b1-4)[Fuc(a1-3)]GlcNAc
In short: as §1

[7] = molecular target: Fuc(a1-2)Gal(b1-4)[Fuc(a1-3)]GlcNAc(b1-2)[Fuc(a1-2)Gal(b1-4)[Fuc(a1-3)]GlcNAc(b1-4)]Man(a1-3)[Fuc(a1-2)Gal(b1-4)[Fuc(a1-3)]GlcNAc(b1-2)Man(a1-6)]Man(b1-4)GlcNAc(b1-4)GlcNAc
In short: as §1

[8] = molecular target: Fuc(a1-2)Gal6S(b1-3)GlcNAc6S
In short: as §1

[9] = molecular target: Fuc(a1-2)[Gal(a1-3)]Gal(b1-3)GlcNAc(b1-2)Man(a1-3)[Fuc(a1-2)[Gal(a1-3)]Gal(b1-3)GlcNAc(b1-2)Man(a1-6)]Man(b1-4)GlcNAc(b1-4)[Fuc(a1-6)]GlcNAc
In short: as §1

[10] = molecular target: Fuc(a1-2)[Gal(a1-3)]Gal(b1-4)[Fuc(a1-3)]GlcNAc
In short: as §1

[11] = molecular target: Fuc(a1-2)[GalNAc(a1-3)]Gal(b1-3)GlcNAc(b1-2)Man(a1-3)[Fuc(a1-2)[GalNAc(a1-3)]Gal(b1-3)GlcNAc(b1-2)Man(a1-6)]Man(b1-4)GlcNAc(b1-4)[Fuc(a1-6)]GlcNAc
In short: as §1

[12] = molecular target: Fuc(a1-2)[GalNAc(a1-4)]Gal(b1-4)GlcNAc
In short: as §1

[13] = molecular target: Fuc(a1-2)[GalNAc(b1-3)]Gal
In short: as §1

[14] = molecular target: Fuc(a1-3)[Gal(b1-4)]GlcNAc(b1-2)Man
In short: as §1

[15] = molecular target: Gal(a1-3)Gal(b1-3)GlcNAc(b1-2)Man
In short: as §1

[16] = molecular target: Gal(a1-3)Gal(b1-4)[Fuc(a1-3)]GlcNAc
In short: as §1

[17] = molecular target: Gal(a1-3)[Gal(a1-4)]Gal(b1-4)GlcNAc
In short: as §1

Gal(b1-3)GlcNAc = molecular target: Gal(b1-3)GlcNAc
In short: as §1

Gal(b1-3)GlcNAc(b1-2)Man = molecular target: Gal(b1-3)GlcNAc(b1-2)Man
In short: as §1

[18] = molecular target: Gal(b1-3)GlcNAc(b1-2)Man(a1-3)[GlcNAc(b1-4)][Gal(b1-3)GlcNAc(b1-2)Man(a1-6)]Man(b1-4)GlcNAc(b1-4)GlcNAc
In short: as §1

[19] = molecular target: Gal(b1-3)GlcNAc(b1-3)Gal(b1-4)GlcNAc(b1-2)Man(a1-3)[Gal(b1-3)GlcNAc(b1-3)Gal(b1-4)GlcNAc(b1-2)Man(a1-6)]Man(b1-4)GlcNAc(b1-4)GlcNAc
In short: as §1

[20] = molecular target: Gal(b1-3)GlcNAc(b1-3)Gal(b1-4)GlcNAc(b1-2)[Gal(b1-3)GlcNAc(b1-3)Gal(b1-4)GlcNAc(b1-6)]Man(a1-6)[Gal(b1-3)GlcNAc(b1-3)Gal(b1-4)GlcNAc(b1-2)Man(a1-3)]Man(b1-4)GlcNAc(b1-4)[Fuc(a1-6)]GlcNAc
In short: as §1

[21] = molecular target: Gal(b1-3)GlcNAc(b1-3)Gal(b1-4)GlcNAc(b1-3)Gal(b1-4)GlcNAc(b1-2)[Gal(b1-3)GlcNAc(b1-3)Gal(b1-4)GlcNAc(b1-3)Gal(b1-4)GlcNAc(b1-6)]Man(a1-6)[Gal(b1-3)GlcNAc(b1-3)Gal(b1-4)GlcNAc(b1-3)Gal(b1-4)GlcNAc(b1-2)Man(a1-3)]Man(b1-4)GlcNAc(b1-4)[Fuc(a1-6)]GlcNAc
In short: as §1

[22] = molecular target: Gal(b1-3)[Fuc(a1-4)]GlcNAc(b1-6)GalNAc
In short: as §1

[23] = molecular target: Gal(b1-4)GlcNAc(b1-2)Man(a1-6)[GlcNAc(b1-2)Man(a1-3)]Man(b1-4)GlcNAc(b1-4)GlcNAc
In short: as §1

[24] = molecular target: Gal(b1-4)GlcNAc(b1-3)Gal(b1-4)GlcNAc(b1-3)Gal(b1-4)GlcNAc(b1-3)Gal(b1-4)GlcNAc(b1-3)Gal(b1-4)GlcNAc(b1-2)Man(a1-3)[Gal(b1-4)GlcNAc(b1-3)Gal(b1-4)GlcNAc(b1-3)Gal(b1-4)GlcNAc(b1-3)Gal(b1-4)GlcNAc(b1-3)Gal(b1-4)GlcNAc(b1-2)Man(a1-6)]Man(b1-4)GlcNAc(b1-4)[Fuc(a1-6)]GlcNAc
In short: as §1

[25] = molecular target: Gal3S(b1-4)[Fuc(a1-3)]Glc6S
In short: as §1

Gal6P(b1-4)GlcNAc = molecular target: Gal6P(b1-4)GlcNAc
In short: as §1

B1: Blon2468mut (Bifidobacterium longum) (protein)
chain: MTFIKQMMPRYVASMTAGIVAAAMAATCAFAPVANADAVSPTQETIQSTGRHFMVYYRAWRDVTMKGVNTDLPDDNWISMYDIPYGVDVVNIFSYVPSGQEEQAQPFYDKLKSDYAPYLHSRGIKLVRGIDYTGVAVNGFRTFMKEQNKTESEATEADYDAYAKQVIDKYMISVGLDGLDIDMQAHPNDADVKISDNVIRALSKHIGPKSAKPDTTMFLYDTNGSYLNPFKNVAECFDYVAYQQYGSSSDRTARAAADYQPYIGNEFVPGLTFPEEGDMNNRWYDATEPYEESHFYQVASYVREHNLGGMFVYALDRDGRNYDEDLRRIVPSNLLWTKTAIAESEGMALDTAKTAANHYLDRMSLRQVIDDNAASADKARDMVGKAANLYETNKAVLGGDYGEGFSNTYDPTLEAGLLGIDISVLQQQIDKSSEIIGADTAESDAKTALRMARDAAIDGLTGKIYTADQVSAWSQALKAALDATVPVPTPDSTDQNGNRDKVTNHKVQGQPKQLSATGISTDIIVAVGVTLAIAGVALSLSRKLS
glycan array binding signal (z-score) [1]: -0.052
glycan array binding signal (z-score) [2]: -0.074
glycan array binding signal (z-score) [3]: -0.068
glycan array binding signal (z-score) [4]: -0.045
glycan array binding signal (z-score) [5]: 0.003
glycan array binding signal (z-score) [6]: -0.065
glycan array binding signal (z-score) [7]: -0.036
glycan array binding signal (z-score) [8]: 0.078
glycan array binding signal (z-score) [9]: -0.055
glycan array binding signal (z-score) [10]: -0.049
glycan array binding signal (z-score) [11]: -0.036
glycan array binding signal (z-score) [12]: -0.021
glycan array binding signal (z-score) [13]: -0.061
glycan array binding signal (z-score) [14]: -0.022
glycan array binding signal (z-score) [15]: -0.087
glycan array binding signal (z-score) [16]: -0.083
glycan array binding signal (z-score) [17]: 0.009
glycan array binding signal (z-score) (Gal(b1-3)GlcNAc): -0.068
glycan array binding signal (z-score) (Gal(b1-3)GlcNAc(b1-2)Man): -0.078
glycan array binding signal (z-score) [18]: -0.042
glycan array binding signal (z-score) [19]: -0.09
glycan array binding signal (z-score) [20]: 0.03
glycan array binding signal (z-score) [21]: 0.124
glycan array binding signal (z-score) [22]: -0.056
glycan array binding signal (z-score) [23]: -0.055
glycan array binding signal (z-score) [24]: -0.046
glycan array binding signal (z-score) [25]: 0.006
glycan array binding signal (z-score) (Gal6P(b1-4)GlcNAc): -0.066

Reference: the supplement of paper PMC8728848
